# This excerpt belongs to a sample that is enriched for the strongest signals.
# B1: B160 (Bifidobacterium sp) (protein)
# chain: MVSHNKRIVAALAAVAAMGIGLAGCGGSDTAGDTKSGSDGGVVNITYMHRLPDSEGMTLVNDIVAKWNKEHPNIQVKATKFDGNAADMIKKLETDVKAGNAPDLAQVGYAEVPEVFTKGLLQDVTDEAAKYKDDFASGPFALMQVDGKTYGLPQDTGPLTYFYNAAEFEKLGITVPKTADELIETAKKTAAQGKYIMTFTPDEAMMMMSGQAGASGPWYKVDGNSWVVNTQTKGSKAVADVYQQLIDNKAALTNPRWDASFDNSIQSGQLIGTVAAAWEAPLFIDSAGGTGAGEWKVTQLGDWFGNGTKTGANGGSGVAVLKGSKHPAEAMEFLDWFNTQVDDLVSQGLVVAATTADAKTPQKWSDYFSGQDVMAEFKTANDNMGDFTYMPGFSAVGAAMKQTAAKAADGSAKVSDVFDTAQKTSVDTLKNLGLSVKE
# What was measured:
# Test in all cases: glycan array binding signal (z-score within array); higher = stronger binding
# Conditions in all cases: glycan notation: IUPAC condensed, linker removed
# [1] = biological target: Fuc(a1-2)Gal(b1-3)[Fuc(a1-4)]GlcNAc(b1-2)Man(a1-3)[Fuc(a1-2)Gal(b1-3)[Fuc(a1-4)]GlcNAc(b1-2)Man(a1-3)]Man(b1-4)GlcNAc(b1-4)GlcNAc
# Outline: (§1)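 Glycan array data came from 3228 arrays in the Consortium for Functional Glycomics database, and only arrays with an available protein sequence were kept. Glycan names were put into IUPAC-condensed notation, and columns mapping to the same glycan were averaged. The binding signal is a within-array Z-score, averaged across arrays of one protein sequence run at different concentrations or buffers and across linkers. A negative Z-score can be read as non-binding.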
# [2] = biological target: Fuc(a1-2)[Gal(a1-3)]Gal(b1-4)GlcNAc(b1-3)GalNAc
# Outline: as §1
# [3] = biological target: Fuc(a1-2)[Gal(a1-3)]Gal(b1-4)GlcNAc(b1-6)GalNAc
# Outline: as §1
# [4] = biological target: Fuc(a1-2)[Gal(a1-4)]Gal(b1-4)GlcNAc
# Outline: as §1
# [5] = biological target: Fuc(a1-2)[GalNAc(a1-3)]Gal(b1-3)GlcNAc(b1-2)Man(a1-3)[Fuc(a1-2)[GalNAc(a1-3)]Gal(b1-3)GlcNAc(b1-2)Man(a1-6)]Man(b1-4)GlcNAc(b1-4)[Fuc(a1-6)]GlcNAc
# Outline: as §1
# [6] = biological target: Fuc(a1-2)[GalNAc(a1-3)]Gal(b1-4)[Fuc(a1-3)]GlcNAc(b1-3)GalNAc
# Outline: as §1
# [7] = biological target: Fuc(a1-3)[Gal(b1-4)]GlcNAc(b1-3)Gal(b1-3)[Fuc(a1-4)]GlcNAc
# Outline: as §1
# [8] = biological target: Fuc(a1-3)[Gal(b1-4)]GlcNAc(b1-3)Gal(b1-4)[Fuc(a1-3)]GlcNAc(b1-3)Gal(b1-4)[Fuc(a1-3)]GlcNAc
# Outline: as §1
# [9] = biological target: Fuc(a1-3)[Gal3S(b1-4)]GlcNAc6S
# Outline: as §1
# [10] = biological target: Fuc(a1-4)GlcNAc
# Outline: as §1
# [11] = biological target: Gal(a1-3)Gal(b1-4)GlcNAc
# Outline: as §1
# [12] = biological target: Gal(a1-4)Gal(b1-3)GlcNAc(b1-2)Man(a1-3)[Gal(a1-4)Gal(b1-3)GlcNAc(b1-2)Man(a1-6)]Man(b1-4)GlcNAc(b1-4)GlcNAc
# Outline: as §1
# [13] = biological target: Gal(b1-3)Gal(b1-4)GlcNAc
# Outline: as §1
# [14] = biological target: Gal(b1-3)GalNAc(b1-3)Gal
# Outline: as §1
# [15] = biological target: Gal(b1-3)GalNAc(b1-4)Gal(b1-4)Glc
# Outline: as §1
# [16] = biological target: Gal(b1-3)GlcNAc(b1-3)Gal(b1-4)Glc
# Outline: as §1
# [17] = biological target: Gal(b1-3)GlcNAc(b1-3)Gal(b1-4)GlcNAc
# Outline: as §1
# [18] = biological target: Gal(b1-3)GlcNAc(b1-3)Gal(b1-4)GlcNAc(b1-2)Man(a1-3)[Gal(b1-3)GlcNAc(b1-3)Gal(b1-4)GlcNAc(b1-2)Man(a1-6)]Man(b1-4)GlcNAc(b1-4)GlcNAc
# Outline: as §1
# [19] = biological target: Gal(b1-3)GlcNAc(b1-3)Gal(b1-4)GlcNAc(b1-2)[Gal(b1-3)GlcNAc(b1-3)Gal(b1-4)GlcNAc(b1-6)]Man(a1-6)[Gal(b1-3)GlcNAc(b1-3)Gal(b1-4)GlcNAc(b1-2)Man(a1-3)]Man(b1-4)GlcNAc(b1-4)[Fuc(a1-6)]GlcNAc
# Outline: as §1
# [20] = biological target: Gal(b1-3)GlcNAc(b1-3)Gal(b1-4)GlcNAc(b1-3)Gal(b1-4)GlcNAc(b1-2)[Gal(b1-3)GlcNAc(b1-3)Gal(b1-4)GlcNAc(b1-3)Gal(b1-4)GlcNAc(b1-6)]Man(a1-6)[Gal(b1-3)GlcNAc(b1-3)Gal(b1-4)GlcNAc(b1-3)Gal(b1-4)GlcNAc(b1-2)Man(a1-3)]Man(b1-4)GlcNAc(b1-4)[Fuc(a1-6)]GlcNAc
# Outline: as §1
# [21] = biological target: Gal(b1-3)GlcNAc(b1-3)Gal(b1-4)GlcNAc(b1-6)[Gal(b1-3)GlcNAc(b1-3)]Gal(b1-4)Glc
# Outline: as §1
# [22] = biological target: Gal(b1-3)GlcNAc6S
# Outline: as §1
# [23] = biological target: Gal(b1-3)[Fuc(a1-4)]GlcNAc(b1-3)Gal(b1-3)[Fuc(a1-4)]GlcNAc
# Outline: as §1
# [24] = biological target: Gal(b1-3)[Neu5Ac(a2-6)]GlcNAc(b1-4)Gal(b1-4)Glc
# Outline: as §1
# [25] = biological target: Gal(b1-4)GlcNAc(b1-2)Man(a1-3)[Man(a1-6)]Man(b1-4)GlcNAc(b1-4)GlcNAc
# Outline: as §1
# [26] = biological target: Gal(b1-4)GlcNAc(b1-2)[Gal(b1-4)GlcNAc(b1-4)]Man(a1-3)[Gal(b1-4)GlcNAc(b1-2)[Gal(b1-4)GlcNAc(b1-6)]Man(a1-6)]Man(b1-4)GlcNAc(b1-4)GlcNAc
# Outline: as §1
binder,measurement,setting,value
B1,glycan array binding signal (z-score),[1],-0.134
same,glycan array binding signal (z-score),[2],-0.168
same,glycan array binding signal (z-score),[3],-0.163
same,glycan array binding signal (z-score),[4],-0.15
same,glycan array binding signal (z-score),[5],-0.126
same,glycan array binding signal (z-score),[6],-0.135
same,glycan array binding signal (z-score),[7],-0.164
same,glycan array binding signal (z-score),[8],-0.14
same,glycan array binding signal (z-score),[9],-0.145
same,glycan array binding signal (z-score),[10],-0.176
same,glycan array binding signal (z-score),[11],-0.166
same,glycan array binding signal (z-score),[12],-0.093
same,glycan array binding signal (z-score),[13],11.7
same,glycan array binding signal (z-score),[14],6.25
same,glycan array binding signal (z-score),[15],8.55
same,glycan array binding signal (z-score),[16],4.36
same,glycan array binding signal (z-score),[17],4.98
same,glycan array binding signal (z-score),[18],5.11
same,glycan array binding signal (z-score),[19],8.35
same,glycan array binding signal (z-score),[20],6.21
same,glycan array binding signal (z-score),[21],5.45
same,glycan array binding signal (z-score),[22],6.55
same,glycan array binding signal (z-score),[23],-0.141
same,glycan array binding signal (z-score),[24],6.71
same,glycan array binding signal (z-score),[25],-0.176
same,glycan array binding signal (z-score),[26],-0.18

# — the supplement of paper PMC8728848
